We go through 27 compounds from PubChem BioAssay (Tox21).

A number with no mark means an inactive call. Inconclusive results are not listed. The source made the active and inactive calls. Unless noted, the call rests on the fitted dose curve; in most records, active means well fitted curve in the direction sought with a large enough effect in the repeat runs; inconclusive means weak or mixed curves; inactive means no such curve, though single readings can be large; an effect the other way counts as inactive or inconclusive.

Test [1] has as its target Estrogen receptor beta (Homo sapiens) (UniProt Q92731). Kind of test: qHTS assay to identify small molecule agonists of the estrogen receptor beta (ER-beta) signaling pathway (AID 1259377; active means well fitted activation curve with a large enough effect in the signal ratio in the repeat runs, not every such curve was filed as active; the % refers to the signal ratio; further: potency means the concentration at half of the fitted maximal effect). In outline: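 Screening used GripTite ER-beta-UAS-bla cells held in 2% charcoal-stripped FBS medium. After overnight (16 hr) compound incubation at 37C, beta-lactamase activity was detected with a FRET substrate by fluorescence.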
(In qHTS, concentration-response curves come from the screen itself.)

Test [2] shares this target. Nature of the test: qHTS assay to identify small molecule antagonists of the estrogen receptor beta (ER-beta) signaling pathway (AID 1259378; active means well fitted inhibition curve with a large enough effect in the signal ratio in the repeat runs, not every such curve was filed as active; the % refers to the signal ratio; further: potency means the concentration at half of the fitted maximal effect). In outline:
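ER-beta-UAS-bla HEK293T cells in 2% charcoal-stripped FBS medium treated with compound plus 1nM final 17-beta-estradiol for 16 hr at 37C. Beta-lactamase reporter read by FRET substrate fluorescence after 2 hours at room temperature.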

A short description of test [3]: qHTS assay to identify small molecule agonists of the androgen receptor (AR) signaling pathway in the presence of an antagonist - cell viability counter screen (AID 1259379). Further: nearly all actives have a fitted effect of over 25% in size. Further: potency means the concentration at half of the fitted maximal effect.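 On activity change, negative = cytotoxicity: MDA-kb2 human breast cancer cells carrying an MMTV luciferase reporter; series mostly up to about 92 µM.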 In outline:
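A CellTiter-Fluor read-out measured viability of MDA-kb2 reporter cells (MMTV promoter with AR and GR response elements). Treatment: nilutamide 3.0uM final with compounds at 15 concentrations, 16 hr, 37C, 0% CO2.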

Test [4] in a line: qHTS assay to identify small molecule agonists of the estrogen receptor beta (ER-beta) signaling pathway - cell viability counter screen (AID 1259380). Further: nearly all actives have a fitted effect of over 30% in size. Further: potency means the concentration at half of the fitted maximal effect. In outline:
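Cells used were ER-beta-UAS-bla HEK293T in medium with 2% charcoal-stripped FBS. They were treated for 16 hr at 37C. Viability came from CellTiter-Glo luminescence.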

Test [5] concerns the target Estrogen receptor (Homo sapiens) (UniProt P03372). Kind of test: qHTS assay to identify small molecule agonists of the estrogen receptor alpha (ER-alpha) signaling pathway in the presence of an antagonist (AID 1259383; calls by dose curve; further: nearly all actives have a fitted effect of over 15% in size; further: potency means the concentration at half of the fitted maximal effect; on activation: top concentration of the series differs between compounds). In outline: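 Using VM7Luc4E2 cells seeded 24hr before treatment, antagonist ICI-182,780 (10.0nM final) was added, followed by compounds at 15 concentrations. Plates incubated 22hr; ONE-Glo luminescence quantified reporter activity.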

A short description of test [6]: qHTS assay to identify small molecule agonists or antagonists of the thyroid stimulating hormone receptor (TSHR) signaling pathway - wild type cell line counter screen (AID 1259384; calls by dose curve). The method, boiled down:
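Wild-type Hek293 cells, 800/well, 18 h at 37C, then compound with Ro20-1724 for 30 min RT. cAMP by HTRF (cAMP-d2/anti-cAMP cryptate), 1 h RT, fluorescence read. 15 concentrations, triplicates.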

Test [7] has as its target Thyrotropin receptor (Homo sapiens) (UniProt P16473). Nature of the test: qHTS assay to identify small molecule antagonists of the thyroid stimulating hormone receptor (TSHR) signaling pathway (AID 1259385; calls by dose curve; further: nearly all actives have a fitted effect of over 20% in size; further: potency means the concentration at half of the fitted maximal effect). In outline: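 TSHR-HEK293 cells (800/well) plated 18 h, then compounds with Ro20-1724 and TSH at 1.5 ng/mL final, 30 min at room temperature. cAMP quantified by HTRF (cAMP-d2/anti-cAMP-cryptate, 1 h); 15 concentrations in triplicate.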

Test [8] is described as follows: qHTS assay to identify small molecule agonists of the estrogen receptor alpha (ER-alpha) signaling pathway in the presence of an antagonist - cell viability counter screen (AID 1259386).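 Further: cells exposed to compounds for 22 h at 37 °C before the viability read; nearly all actives have a fitted effect of over 30% in size.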 Further: potency means the concentration at half of the fitted maximal effect. On activity change, negative = cytotoxicity: series mostly up to about 92 µM. The method, boiled down:
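ICI-182,780 at 10.0nM final accompanies the compound titration (15 concentrations, 22hr, 37C) on VM7Luc4E2 cells. The CellTiter-Fluor fluorescence readout runs in the same wells as the luciferase assay.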

Test [9] in a line: qHTS assay to identify small molecule antagonists of the estrogen receptor beta (ER-beta) signaling pathway - cell viability counter screen (AID 1259382). Further: series mostly up to about 92 µM; nearly all actives have a fitted effect of over 55% in size. In outline:
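Agonist-stimulated (1nM E2) ER-beta-UAS-bla HEK293T cells are incubated with library compounds for 16 hr at 37C. Cell viability is then assessed in the reporter-assay wells by adding CellTiter-Glo and reading luminescence after 30 min.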

Test [10] concerns the target Androgen receptor (Homo sapiens) (UniProt P10275). Nature of the test: qHTS assay to identify small molecule agonists of the androgen receptor (AR) signaling pathway in the presence of an antagonist (AID 1259381; calls by dose curve; further: nearly all actives have a fitted effect of over 15% in size). In outline:
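Using human MDA-kb2 cells with an MMTV promoter–luciferase construct (AR and GR response elements), agonist activity is scored under 3.0uM nilutamide (final) co-treatment; 16hr incubation, 37C, luminescence readout via ONE-Glo.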
On the % scale 0 is the no-effect control and ±100 the full control effect.

Sequence of Androgen receptor (Homo sapiens) (P10275 whole entry, looked up): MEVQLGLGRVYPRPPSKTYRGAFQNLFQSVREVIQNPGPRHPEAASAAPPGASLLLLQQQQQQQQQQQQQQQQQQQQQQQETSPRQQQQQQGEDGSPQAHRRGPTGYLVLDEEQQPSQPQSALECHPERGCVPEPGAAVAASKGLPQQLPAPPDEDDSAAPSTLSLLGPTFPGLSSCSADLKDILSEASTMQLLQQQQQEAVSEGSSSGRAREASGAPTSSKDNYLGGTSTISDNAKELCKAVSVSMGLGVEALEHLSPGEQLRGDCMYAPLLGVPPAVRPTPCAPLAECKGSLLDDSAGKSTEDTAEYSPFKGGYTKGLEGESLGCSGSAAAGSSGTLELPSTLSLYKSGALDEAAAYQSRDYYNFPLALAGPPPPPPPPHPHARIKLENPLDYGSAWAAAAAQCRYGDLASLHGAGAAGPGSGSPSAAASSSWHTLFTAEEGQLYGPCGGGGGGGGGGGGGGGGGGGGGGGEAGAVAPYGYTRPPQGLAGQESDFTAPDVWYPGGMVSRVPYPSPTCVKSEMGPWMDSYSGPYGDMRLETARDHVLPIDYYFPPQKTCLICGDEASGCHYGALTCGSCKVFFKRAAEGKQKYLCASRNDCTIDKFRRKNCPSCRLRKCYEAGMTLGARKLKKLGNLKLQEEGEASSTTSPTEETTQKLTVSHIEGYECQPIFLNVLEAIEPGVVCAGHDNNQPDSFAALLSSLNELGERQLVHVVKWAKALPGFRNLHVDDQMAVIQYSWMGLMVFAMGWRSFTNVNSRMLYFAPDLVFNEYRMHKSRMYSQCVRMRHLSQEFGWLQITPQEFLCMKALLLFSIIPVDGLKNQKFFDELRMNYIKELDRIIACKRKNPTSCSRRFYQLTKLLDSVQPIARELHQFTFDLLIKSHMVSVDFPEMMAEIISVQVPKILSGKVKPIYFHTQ
Sequence of Thyrotropin receptor (Homo sapiens) (P16473 whole entry, looked up): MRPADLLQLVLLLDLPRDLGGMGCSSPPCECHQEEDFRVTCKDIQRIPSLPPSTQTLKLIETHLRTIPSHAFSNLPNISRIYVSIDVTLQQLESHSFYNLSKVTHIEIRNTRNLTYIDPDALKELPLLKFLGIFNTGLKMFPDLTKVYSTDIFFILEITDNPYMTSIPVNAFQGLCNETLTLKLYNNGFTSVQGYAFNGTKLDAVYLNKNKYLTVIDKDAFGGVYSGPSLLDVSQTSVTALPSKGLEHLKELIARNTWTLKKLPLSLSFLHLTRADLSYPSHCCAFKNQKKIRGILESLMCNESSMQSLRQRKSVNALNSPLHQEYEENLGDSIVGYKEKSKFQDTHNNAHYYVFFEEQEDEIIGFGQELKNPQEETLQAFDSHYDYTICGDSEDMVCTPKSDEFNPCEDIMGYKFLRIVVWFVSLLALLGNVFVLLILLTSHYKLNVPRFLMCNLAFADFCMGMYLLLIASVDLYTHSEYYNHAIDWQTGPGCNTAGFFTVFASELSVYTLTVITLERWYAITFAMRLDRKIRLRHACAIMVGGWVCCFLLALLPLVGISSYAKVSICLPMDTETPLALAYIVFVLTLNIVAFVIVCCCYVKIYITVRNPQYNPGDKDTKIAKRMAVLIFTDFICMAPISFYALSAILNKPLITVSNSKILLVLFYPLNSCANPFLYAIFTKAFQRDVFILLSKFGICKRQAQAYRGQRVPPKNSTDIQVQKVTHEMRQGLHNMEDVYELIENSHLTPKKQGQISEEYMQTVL
Sequence of Estrogen receptor (Homo sapiens) (P03372 whole entry, looked up): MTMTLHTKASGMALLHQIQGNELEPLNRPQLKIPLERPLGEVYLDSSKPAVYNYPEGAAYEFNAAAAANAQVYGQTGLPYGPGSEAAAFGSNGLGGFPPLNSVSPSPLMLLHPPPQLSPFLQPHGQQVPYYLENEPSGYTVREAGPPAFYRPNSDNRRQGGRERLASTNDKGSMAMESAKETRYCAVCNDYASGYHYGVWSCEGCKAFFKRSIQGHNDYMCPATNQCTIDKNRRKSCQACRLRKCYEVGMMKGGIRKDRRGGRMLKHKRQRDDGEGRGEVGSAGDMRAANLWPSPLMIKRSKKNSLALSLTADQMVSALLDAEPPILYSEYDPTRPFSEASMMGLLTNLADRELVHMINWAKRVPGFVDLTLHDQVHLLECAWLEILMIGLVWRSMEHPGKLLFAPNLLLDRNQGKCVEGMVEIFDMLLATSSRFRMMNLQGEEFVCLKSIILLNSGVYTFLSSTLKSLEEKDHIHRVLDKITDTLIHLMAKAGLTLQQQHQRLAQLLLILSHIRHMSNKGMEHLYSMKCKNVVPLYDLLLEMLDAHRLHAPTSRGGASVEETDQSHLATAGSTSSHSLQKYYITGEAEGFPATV
Sequence of Estrogen receptor beta (Homo sapiens) (Q92731 whole entry, looked up): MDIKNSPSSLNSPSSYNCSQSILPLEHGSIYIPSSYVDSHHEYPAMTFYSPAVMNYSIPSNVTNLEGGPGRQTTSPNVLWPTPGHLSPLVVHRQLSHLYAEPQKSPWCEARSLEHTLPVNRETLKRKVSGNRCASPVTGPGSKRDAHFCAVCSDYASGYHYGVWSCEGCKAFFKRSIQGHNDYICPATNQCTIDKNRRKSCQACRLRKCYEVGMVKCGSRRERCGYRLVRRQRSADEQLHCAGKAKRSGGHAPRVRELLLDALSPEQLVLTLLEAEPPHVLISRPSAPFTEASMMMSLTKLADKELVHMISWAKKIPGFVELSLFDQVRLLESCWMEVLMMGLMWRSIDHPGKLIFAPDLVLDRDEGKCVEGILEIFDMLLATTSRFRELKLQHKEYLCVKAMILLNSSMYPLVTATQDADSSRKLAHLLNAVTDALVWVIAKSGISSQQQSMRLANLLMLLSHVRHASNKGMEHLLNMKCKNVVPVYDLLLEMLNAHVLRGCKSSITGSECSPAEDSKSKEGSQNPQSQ

Take `O=C(O)C(c1ccc(Cl)cc1)c1ccc(Cl)cc1`: the Potency result in [1], in test [2], in [3], in test [5], in test [6] and in test [7] was “inactive” throughout. The Potency entry in test [8] was “inactive”. In test [4], the Potency is 61.1 µM (active).
For the compound `O=C(O)C1CCC(C(=O)O)CC1` (configuration not stated), the Potency result in test [1], in test [2], in test [3], in test [4], in [9] and in [5] was “inactive” each time. The Potency result in test [6] and in test [8] was “inactive” each time.
Consider `CCCCOC(O)CC` (configuration not stated), for which the Potency result in [1], in test [2], in [3], in [4], in [10] and in [9] was “inactive” in each case. The Potency entry in test [5], in [6], in test [7] and in test [8] was “inactive” in each case.
Take `O=[N+]([O-])c1cccc(Cl)c1Cl`: the Potency entry in test [1], in test [2], in [3], in [4], in test [9] and in test [5] was “inactive” throughout. In addition, the Potency result in test [6] and in test [8] was “inactive” in each case.
`CCCC(C)C`: the Potency result in test [1], in test [2], in test [3], in test [9], in test [5] and in test [6] was “inactive” each time. Besides, in test [8], the Potency result is “inactive”. The Potency in test [4] is 61.8 µM (active).
For `CCOc1ccc(NC(=O)CC(C)=O)cc1`, the Potency entry in [1], in test [2], in [3], in test [4], in test [9] and in test [8] was “inactive” throughout.
In the case of `O=C(c1ccc(O)cc1)c1ccc(O)cc1`, the Potency in test [1] is 6.11 µM (active); in [5], 21.7 µM (active). Further, the Potency entry in [2], in test [3], in test [4], in [10], in test [9] and in [7] was “inactive” throughout. Besides, the Potency result in test [8] was “inactive”.
In the case of `Nc1cnn([C@@H]2O[C@H](CO)[C@@H](O)[C@H]2O)c(=O)n1`, the Potency result in test [1], in test [3], in test [4], in test [9], in [5] and in test [6] was “inactive” throughout. Further, the Potency entry in test [8] is “inactive”. Also, the Potency in [2] is 27.3 µM (active).
Regarding `CC(C)(C)c1ccc(OCC2CO2)cc1` (configuration not stated), the Potency result in test [1], in test [2], in test [3], in test [9], in test [5] and in test [6] was “inactive” in each case. The Potency result in test [7] and in [8] was “inactive” throughout.
As for `Cc1cc(C)c(S(=O)(=O)O)cc1N=Nc1cc(S(=O)(=O)O)c2ccccc2c1O`, the Potency entry in test [1], in test [2], in test [4], in [10], in [9] and in [6] was “inactive” in each case. Further, the Potency result in test [7] was “inactive”. Also, the Potency in [3] and in [8] was 27.3 µM (active) throughout.
As for `NCc1ccccc1`, the Potency entry in [1], in test [2], in [3], in test [4], in test [9] and in test [6] was “inactive” in each case. For the same compound, the Potency result in [7] and in [8] was “inactive” throughout.
Take `CC(C)CC=O`: the Potency entry in [1], in [2], in test [3], in test [4], in [9] and in test [5] was “inactive” in each case. The Potency entry in [6] and in [8] was “inactive” each time.
Take `CCCCCCCCCCCCCCCCCBr`: the activation in test [1] is -3.04% [at 19 µM]. In test [2], the activity, negative = inhibition is 11.4% [at 19 µM]. Moreover, the activity change, negative = cytotoxicity in [3] was 4.41% [at 19 µM]; in test [4], -0.948% [at 19 µM]; in test [9] it was -6.31% [at 19 µM]; in [8] it was 0.889% [at 19 µM].
`CCN(CC)C(C)=O`: the Potency result in test [1], in [2], in [3], in test [4], in test [9] and in test [6] was “inactive” in each case. Besides, the Potency result in test [7] and in test [8] was “inactive” in each case.
For `CCCCCCOC(=O)CCC`, the Potency entry in test [1], in test [2], in [3], in test [4], in test [9] and in test [6] was “inactive” in each case. Moreover, the Potency entry in [7] and in test [8] was “inactive” in each case.
As to `c1ccc(OCc2ccc(CCCN3CCOCC3)cc2)cc1`, the Potency result in test [1], in [2], in [4], in test [10], in test [9] and in [5] was “inactive” each time. For the same compound, the Potency result in [6] is “inactive”. Moreover, the Potency in test [3] is 29.8 µM (active).
On to `O=C(Cl)c1ccc([N+](=O)[O-])cc1`, for which the Potency result in [1], in [2], in test [3], in test [4], in test [10] and in [9] was “inactive” in each case. Moreover, the Potency result in test [5], in test [6], in [7] and in test [8] was “inactive” each time.
Regarding `SC1CCCC1`, the Potency result in test [1], in [2], in [3], in [4], in test [9] and in [5] was “inactive” throughout. Further, the Potency entry in test [6], in test [7] and in test [8] was “inactive” in each case.
For the compound `C=CCCCCCC`, the Potency entry in [1], in test [2], in test [3], in test [4], in [9] and in test [5] was “inactive” in each case. Moreover, the Potency entry in [6] and in [8] was “inactive” in each case.
In the case of `O=C1CCCCCO1`, the Potency entry in test [1], in [2], in [3], in test [4], in test [9] and in [5] was “inactive” in each case. Also, the Potency result in test [6], in [7] and in test [8] was “inactive” in each case.
On to `CC(C)(Oc1ccc(Cl)cc1)C(=O)OCCCOC(=O)C(C)(C)Oc1ccc(Cl)cc1`, for which the Potency entry in [1], in test [2], in test [3], in test [4], in [10] and in test [9] was “inactive” throughout. Moreover, the Potency result in [5], in test [6] and in [8] was “inactive” throughout. The Potency in test [7] was 29.8 µM (active).
Turning to `CC(=O)NCCCS(=O)(=O)O`, the Potency entry in [1], in test [2], in [3], in test [4], in test [9] and in test [5] was “inactive” each time. The Potency entry in test [6], in test [7] and in test [8] was “inactive” throughout.
As for `O=C(/C=C/c1ccc(O)c(O)c1)O[C@@H]1C[C@](O)(C(=O)O)C[C@@H](O)[C@H]1O`, the Potency result in [1], in test [2], in test [3], in test [4] and in [9] was “inactive” each time.
On to `O=CNc1ccccc1`, for which the Potency entry in [1], in test [2], in test [3], in test [4], in test [9] and in test [8] was “inactive” throughout.
`CC1(C)[C@H]2CC[C@]1(C)[C@H](O)C2`: the Potency entry in test [1], in test [2], in test [3], in test [4], in test [9] and in [6] was “inactive” each time. Besides, the Potency entry in test [7] and in [8] was “inactive” each time.
On to `ClC(Cl)(Cl)c1ccc(C(Cl)(Cl)Cl)cc1`, for which the Potency entry in [1], in test [2], in test [3], in test [4], in test [9] and in test [5] was “inactive” in each case. Moreover, the Potency result in [6] and in test [8] was “inactive” each time.
As to `C=C(C)C(=O)OCCN(C)C`, the Potency entry in [1], in test [2], in test [3], in [4], in test [9] and in [5] was “inactive” throughout. In addition, the Potency entry in test [8] was “inactive”.
